About 2,000 (36%) of roughly 5,500 compounds were called active. About 18% were inconclusive and are not listed. Rule as the data show it: active = normalized growth mostly below about 0.91 (no sharp cut-off); inconclusive = no clear call, values can overlap the other calls; inactive = mostly above about 0.92. The list shows a part of the results.
Assay: chemical genetic growth profiling, strain panel (AID 1159580);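 also: tested at 20 µM; growth read once vehicle control cultures reached saturation at 30 °C; 1 = growth at the plate median or of vehicle wells; lower values mean less growth of the strain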
Details: S. cerevisiae deletion strains, growth OD

Measured: normalized growth

CN[C@@H]1[C@@H](O)C(OC2[C@@H](N)C[C@@H](N)[C@H](O[C@H]3O[C@H](C(C)O)[C@@H](O)[C@H](O)[C@H]3N)[C@H]2O)OC[C@]1(C)O (stereo not given in full)
inactive: locus YAL021C, strain ccr4, hits give low values 0.963 | locus YAL026C, strain drs2, hits give low values 0.984 | locus YAL030W, strain snc1, hits give low values 0.986 | locus YBL061C, strain skt5, hits give low values 0.978 | locus YBR009C, strain hhf1, hits give low values 0.989 | locus YBR023C, strain chs3, hits give low values 0.973 | locus YBR171W, strain sec66, hits give low values 0.968 | locus YBR231C, strain swc5, hits give low values 0.991 | locus YBR279W, strain paf1, hits give low values 0.981 | locus YCL011C, strain gbp2, hits give low values 0.969 | locus YCL016C, strain dcc1, hits give low values 0.976 | locus YCL061C, strain MRC1, hits give low values 0.985 | locus YCL069W, strain vba3, hits give low values 0.966 | locus YCR088W, strain abp1, hits give low values 0.978 | locus YDL005C, strain med2, hits give low values 0.967 | locus YDL040C, strain nat1, hits give low values 0.997 | locus YDR001C, strain nth1, hits give low values 0.982 | locus YDR069C, strain doa4, hits give low values 0.969 | locus YDR137W, strain rgp1, hits give low values 1.02 | locus YDR159W, strain sac3, hits give low values 0.969 | locus YDR195W, strain ref2 0.973 | locus YDR297W, strain sur2, hits give low values 0.979 | locus YDR334W, strain swr1, hits give low values 0.967 | locus YDR335W, strain msn5, hits give low values 0.979 | locus YDR392W, strain spt3, hits give low values 0.938 | locus YEL003W, strain gim4, hits give low values 0.982 | locus YEL037C, strain rad23, hits give low values 0.977 | locus YEL061C, strain CIN8 (second series), hits give low values 0.985 | locus YER015W, strain faa2, hits give low values 0.964 | locus YER016W, strain bim1, hits give low values 0.981 | locus YER111C, strain swi4, hits give low values 0.977 | locus YER155C, strain BEM2 (second series), hits give low values 0.966 | locus YFR010W, strain ubp6, hits give low values 0.971 | locus YGL167C, strain pmr1, hits give low values 0.977 | locus YGL173C, strain kem1, hits give low values 0.96 | locus YGL227W, strain vid30, hits give low values 0.98 | locus YGL240W, strain doc1, hits give low values 0.977 | locus YGL253W, strain hxk2, hits give low values 0.963 | locus YHR013C, strain ard1, hits give low values 0.976 | locus YHR027C, strain rpn1, hits give low values 0.977 | locus YHR030C, strain SLT2, hits give low values 1.05 | locus YHR079C, strain IRE1, hits give low values 1.05 | locus YHR142W, strain chs7, hits give low values 0.966 | locus YJL092W, strain hpr5, hits give low values 0.96 | locus YJL095W, strain BCK1 (second series), hits give low values 0.966 | locus YJL095W, strain BCK1, hits give low values 0.989 | locus YJL115W, strain asf1, hits give low values 0.984 | locus YJL129C, strain trk1, hits give low values 0.97 | locus YJL154C, strain vps35, hits give low values 0.976 | locus YJL164C, strain tpk1, hits give low values 0.984 | locus YJL166W, strain qcr8, hits give low values 0.982 | locus YJL187C, strain SWE1, hits give low values 0.988 | locus YJR066W, strain TOR1, hits give low values 0.995 | locus YKL160W, strain elf1, hits give low values 0.988 | locus YKR026C, strain gcn3, hits give low values 0.979 | locus YKR091W, strain srl3, hits give low values 0.971 | locus YLL001W, strain dnm1, hits give low values 0.988 | locus YLL026W, hits give low values 0.971 | locus YLL041C, strain sdh2, hits give low values 0.976 | locus YLR027C, strain aat2, hits give low values 0.973 | locus YLR113W, strain HOG1, hits give low values 0.995 | locus YLR221C, strain rsa3, hits give low values 0.974 | locus YLR258W, strain gsy2, hits give low values 0.969 | locus YLR262C, strain YPT6 (second series), hits give low values 1.02 | locus YLR320W, strain mms22, hits give low values 0.976 | locus YLR342W, strain FKS1, hits give low values 0.972 | locus YLR357W, strain rsc2, hits give low values 0.977 | locus YLR370C, strain arc18, hits give low values 0.962 | locus YLR384C, strain iki3, hits give low values 0.958 | locus YML120C, strain ndi1, hits give low values 0.981 | locus YMR058W, strain fet3, hits give low values 0.985 | locus YMR125W, strain sto1, hits give low values 0.975 | locus YMR129W, hits give low values 0.989 | locus YMR205C, strain PFK2, hits give low values 1.01 | locus YMR231W, strain pep5, hits give low values 0.965 | locus YNL071W, strain lat1, hits give low values 0.975 | locus YNL183C, strain NPR1, hits give low values 0.942 | locus YNL209W, strain ssb2, hits give low values 0.994 | locus YNL248C, strain rpa49, hits give low values 0.987 | locus YNL322C, strain KRE1 (second series), hits give low values 0.967 | locus YNR049C, strain mso1, hits give low values 0.979 | locus YOR001W, strain rrp6, hits give low values 0.969 | locus YOR070C, strain gyp1, hits give low values 0.974 | locus YOR080W, strain dia2, hits give low values 0.975 | locus YOR083W, strain WHI5, hits give low values 0.976 | locus YOR106W, strain vam3, hits give low values 0.964 | locus YOR231W, strain MKK1, hits give low values 1.04 | locus YOR265W, strain rbl2, hits give low values 0.983 | locus YOR270C, strain vph1, hits give low values 0.981 | locus YOR290C, strain snf2, hits give low values 0.954 | locus YPL051W, strain arl3, hits give low values 0.983 | locus YPL078C, strain atp4, hits give low values 0.995 | locus YPL106C, strain sse1, hits give low values 0.988 | locus YPL240C, strain hsp82, hits give low values 0.977 | locus YPL256C, strain CLN2, hits give low values 1.02
